Screening data deposited in PubChem BioAssay by National Center for Advancing Translational Sciences (NCATS).
The list is not random: actives were taken first. Their share in the collection is about 2.9%.
ATXN2 expr inh: inhibitors of ATXN2 expression | Potency, µM (top dose mostly 57 µM), hits mostly inhibitors | HEK-293 ATXN2-luciferase reporter, luminescence, 24 h | hit rate 0.72% among 360,000; further: nearly all actives have a fitted effect of over 55% in size
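ATXN2-luciferase reporter cells (luciferase flanked by upstream and downstream ATXN2 gene portions) were treated 24 h at 37 °C with compounds at up to 57 uM. SteadyGlo luminescence gave expression; GF-AFC fluorescence gave viability.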
Nrf2 activator: Nrf2 pathway activation | AREc32 ARE-luciferase reporter (MCF7-derived line), luminescence, 24 h | Potency, µM (series often up to 46.1 µM), hits mostly activators | hit rate 0.31% among 410,000; further: nearly all actives have a fitted effect of over 65% in size
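Quantitative high-throughput format: AREc32 reporter cells, 1000 per well, received compound by pin transfer and were incubated 24 hr at 37 deg C, 5% CO2, before Steady-Glo luminescence detection.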
S2 tox: cell viability loss in ATXN counter-screen; Potency, µM (doses to about 56.7 µM), hits mostly cytotoxic; S2 cells (HEK-293 line with an ATXN2-luciferase reporter) viability, CellTiter-Fluor protease fluorescence, 24 h; hit rate 0.49% among 400,000; AID 651635; further: nearly all actives have a fitted effect of over 40% in size
Nrf2 inh: blocks Nrf2 signaling; Potency, µM (top dose mostly 46 µM), usual class: inhibitors; A549 ARE-Fluc reporter, luciferase luminescence, 18-24 h; hit rate 2.1% among 360,000; further: nearly all actives have a fitted effect of over 60% in size
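Reporter: ARE-Fluc in A549. Exposure: 18-24 h, 37 °C, 5% CO2, 5% FBS OPTI-MEM. Readouts: fluorescent cytotoxicity (CellTiter-Fluor), then luminescent Nrf2 signal after BugLite.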
A549 tox: kills or reduces viability of A549 cells in Nrf2 counter-screen; A549 ARE-Fluc cells, CellTiter-Fluor viability, 18-24 h; Potency, µM (doses to about 46 µM), most hits filed as inhibitors; hit rate 0.16% among 390,000; AID 504648
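A549 ARE-Fluc cells in 5% FBS OPTI-MEM, 5000 cells/well, rested 2 h then exposed to compounds in concentration-response for 18-24 h at 37 °C. Viability by CellTiter-Fluor fluorescence (Ex 405/Em 525) after 30 min; luciferase luminescence (BugLite, 15 min, RT) read afterwards.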
Of the large screens only hits and unclear results are named; the others gave an inactive call. The call rests on the fitted dose curve; in most records, active means well fitted curve in the direction sought with a large enough effect; inconclusive means small, poorly fitted or top-dose-only effect, or another doubt; inactive means no such curve, though single readings can be large; an effect the other way counts as inactive or inconclusive.

c1ccc(CN(CC2=NCCN2)c2ccccc2)cc1	none
Cc1ccc(S(=O)(=O)Nc2ccc3nc(C)sc3c2)cc1	Nrf2 inh 15µM
CC[n+]1c(C=C2C=C(C)OC(C)=C2)sc2ccccc21	ATXN2 expr inh 10.6µM, S2 tox inconclusive, Nrf2 inh 0.731µM, A549 tox 2.91µM
S=C(Nc1ccc(Oc2ccccc2)cc1)N1CCN(c2ccccn2)CC1	Nrf2 inh 16µM (no result: ATXN2 expr inh)
Nc1nc(=O)n([C@H]2C[C@H](O)[C@@H](CO)O2)cc1F	ATXN2 expr inh 0.31µM (no result: Nrf2 activator, S2 tox, Nrf2 inh, A549 tox)
Cc1ccc(NC(=O)c2ccc(CNS(=O)(=O)c3ccc4c(c3)C(C)(C)C(=O)N4C)cc2)cc1F	Nrf2 inh 23µM (no result: ATXN2 expr inh, S2 tox)
Cc1nc2ccc([N+](=O)[O-])cc2s1	none
c1ccc(-c2cn3nc4c(nc3n2)CCCC4)cc1	ATXN2 expr inh 5.6µM, Nrf2 inh inconclusive, A549 tox inconclusive (no result: S2 tox)
O=[N+]([O-])c1ccc(Cl)cc1N/N=C/c1ccncc1	Nrf2 activator 1µM (no result: ATXN2 expr inh, S2 tox)
CCC1(c2ccccc2)NC(=O)N(CC(=O)Nc2cccc(S(=O)(=O)N3CCCCC3)c2)C1=O (stereo not drawn)	none
COc1ccc(C2(c3ccc(OC(C)=O)cc3OC(C)=O)CC(c3ccccc3)NC(=S)N2)cc1 (stereo not drawn)	Nrf2 inh 21µM, A549 tox inconclusive
Cn1nc(C(F)(F)F)c(/C=N/OC(=O)c2ccccc2)c1Sc1ccc(Cl)cc1	Nrf2 inh 14.6µM
Cc1ccc(NC(=O)c2ccc(CNS(=O)(=O)c3ccc4c(c3)C(C)(C)C(=O)N4C)cc2)cc1	none (no result: ATXN2 expr inh, S2 tox)
O=c1[nH]c(C2CCN(S(=O)(=O)Cc3ccccc3)CC2)nc2c1nnn2Cc1ccccc1Cl	Nrf2 inh inconclusive
CC(=O)c1ccc(S(=O)(=O)N2CCN(C(=O)c3ccc(N)c([N+](=O)[O-])c3)CC2)cc1	none
O=C(CCl)NCCN1C(=O)S/C(=C\c2cccnc2)C1=O	Nrf2 activator 12.6µM, S2 tox inconclusive
CN(C(=O)c1cccc(NC(=O)Cc2ccc(NC(=O)C3CCCN(C(=O)CCc4ccccc4)C3)cc2)c1)C1CCC1 (stereo not drawn)	ATXN2 expr inh inconclusive, S2 tox inconclusive, Nrf2 inh 16.4µM
Cc1nc(SC(C)C(=O)Nc2ccccc2C)cc(-c2ccccc2)n1 (stereo not drawn)	none (no result: ATXN2 expr inh, S2 tox)
CC(C)N1C(=O)c2ccccc2C1C(=O)NCCc1ccccc1 (stereo not drawn)	none
Cc1cc2nc(-c3cccc(NC(=O)C(C)C)c3C)oc2cc1C	none (no result: Nrf2 inh)
O=C(Nc1ncc([N+](=O)[O-])s1)c1ccc2c(c1)OCO2	ATXN2 expr inh 2.24µM, S2 tox inconclusive, Nrf2 inh inconclusive, A549 tox inconclusive
Cc1ccc(S(=O)(=O)NCCCNS(=O)(=O)c2ccccc2[N+](=O)[O-])cc1	Nrf2 inh 18µM
CC(C)CN(C(=O)CSc1nc2ccccc2c(=O)[nH]1)c1c(N)n(CC(C)C)c(=O)[nH]c1=O	S2 tox inconclusive
CCOC(=O)c1ccc(NC(=O)c2cc3c(C)nn(-c4ccccc4Cl)c3s2)s1	none
O=C(Nc1ccccc1)C1=C[C@@H](c2csc3ccccc23)C[C@@H](OCc2ccc(CO)cc2)O1	ATXN2 expr inh inconclusive, S2 tox inconclusive, Nrf2 inh 16.4µM
O=C(CSc1nnnn1-c1ccc2c(c1)OCCO2)Nc1nc2c(s1)CCCC2	S2 tox inconclusive, Nrf2 inh 13µM, A549 tox inconclusive
Cc1ccccc1-n1ncc2c([N+](=O)[O-])cc([N+](=O)[O-])cc21	Nrf2 inh inconclusive
CCc1cccc(CC)c1NC(=O)CNCc1cccs1	none
Cc1ccc(Cn2ncc3c(N4CCOCC4)ncnc32)cc1	none (no result: ATXN2 expr inh, S2 tox)
Nc1c(Cl)cc(N=Nc2ccccc2)cc1Cl	Nrf2 activator 6.3µM, S2 tox inconclusive, Nrf2 inh inconclusive
O=[N+]([O-])c1ccc(SNc2ccccc2)c([N+](=O)[O-])c1	none
Cc1cccc(N2CCN(C(=O)C3CCC(CNS(=O)(=O)c4ccc(Br)s4)CC3)CC2)c1C (stereo not drawn)	Nrf2 inh inconclusive
CCOC(=O)c1ccc(N2C(=O)c3n[nH]c(-c4ccco4)c3C2c2ccc(OC)cc2OC)cc1 (stereo not drawn)	ATXN2 expr inh inconclusive, S2 tox inconclusive, Nrf2 inh inconclusive
CCOC(=O)c1ccc(N2C(=O)c3n[nH]c(-c4cccs4)c3C2c2cccc(O)c2)cc1 (stereo not drawn)	ATXN2 expr inh inconclusive, S2 tox 28µM, Nrf2 inh inconclusive
